# Test results: the supplement of paper PMC6555819
# Columns and labels:
# Test in all cases: PBM binding z-score (relative to random genomic background probes); higher = stronger binding; sequences stand for … in GC…GCGATTGACAGCGTAGAATGAAGG
# [1] = test system: FXR:RXRa (NR concentration 270 nM, RXRa partner concentration 90 nM)
# Outline: (§1)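 For binding z-scores, the reference was random background probes on custom Agilent 4×180K protein-binding microarrays. These arrays were incubated 1 h with ligand-free nuclear receptor dimers in PBS pH 7.4, 2% milk, 0.02% Triton X-100, 1 mM DTT, 0.2 mg/mL BSA and 0.4 mg/ml salmon testes DNA. Fluorescence was scanned after antibody detection of each partner (one per run) and regression-normalized.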
# [2] = test system: LXRa:RXRa (NR concentration 270 nM, RXRa partner concentration 90 nM)
# Outline: as §1
# [3] = test system: LXRa homodimer (NR concentration 270 nM)
# Outline: as §1
# [4] = test system: LXRb:RXRa (NR concentration 270 nM, RXRa partner concentration 90 nM)
# Outline: as §1
# [5] = test system: LXRb homodimer (NR concentration 270 nM)
# Outline: as §1
# [6] = test system: PPARa:RXRa (NR concentration 270 nM, RXRa partner concentration 90 nM)
# Outline: as §1
# [7] = test system: PPARg:RXRa (NR concentration 180 nM, RXRa partner concentration 90 nM)
# Outline: as §1
# [8] = test system: PPARg:RXRa 270nM:90nM, anti-RXR (NR concentration 270 nM, RXRa partner concentration 90 nM)
# Outline: as §1
# [9] = test system: PPARg:RXRa 30nM:10nM, anti-RXR (NR concentration 30 nM, RXRa partner concentration 10 nM)
# Outline: as §1
# [10] = test system: PPARg:RXRa 90nM:30nM, anti-RXR (NR concentration 90 nM, RXRa partner concentration 30 nM)
# Outline: as §1
# [11] = test system: PPARg:RXRa DBDmut IVT, anti-RXR (DBD mutation: RXRa K156A/R161A, NR concentration 270 nM, RXRa partner concentration 90 nM)
# Outline: as §1
# [12] = test system: PPARg:RXRa IVT, anti-PPARg (NR concentration 270 nM, RXRa partner concentration 90 nM)
# Outline: as §1
# [13] = test system: PPARg DBDmut:RXRa IVT, anti-PPARg (DBD mutation: PPARg1 K132A/R137A, NR concentration 270 nM, RXRa partner concentration 90 nM)
# Outline: as §1
# [14] = test system: PPARg DBDmut IVT, anti-PPARg (DBD mutation: PPARg1 K132A/R137A, NR concentration 270 nM)
# Outline: as §1
# [15] = test system: PPARg homodimer (NR concentration 180 nM)
# Outline: as §1
# [16] = test system: PXR:RXRa (NR concentration 270 nM, RXRa partner concentration 90 nM)
# Outline: as §1
# [17] = test system: PXR homodimer (NR concentration 270 nM)
# Outline: as §1
# [18] = test system: RARa:RXR (NR concentration 270 nM, RXRa partner concentration 90 nM)
# Outline: as §1
# [19] = test system: RARa homodimer (NR concentration 270 nM)
# Outline: as §1
# [20] = test system: RARb:RXRa (NR concentration 270 nM, RXRa partner concentration 90 nM)
# Outline: as §1
Sequence,PBM binding z-score [1],PBM binding z-score [2],PBM binding z-score [3],PBM binding z-score [4],PBM binding z-score [5],PBM binding z-score [6],PBM binding z-score [7],PBM binding z-score [8],PBM binding z-score [9],PBM binding z-score [10],PBM binding z-score [11],PBM binding z-score [12],PBM binding z-score [13],PBM binding z-score [14],PBM binding z-score [15],PBM binding z-score [16],PBM binding z-score [17],PBM binding z-score [18],PBM binding z-score [19],PBM binding z-score [20]
GCTTGTAGATCAAGATTAAGAAAGACTAAGCTAA,-0.857,-0.792,-0.561,-0.525,-0.737,-0.32,0.226,-0.333,-0.252,-0.334,0.366,-0.13,0.0686,0.0924,-0.256,-0.671,-0.582,-0.252,-0.194,-0.426
TCATATAGGTAAACCGGTGAAAGTCCGTAAGTTA,0.407,0.533,0.147,0.517,-0.352,1.68,1.17,2.72,3.49,2.97,4.14,3.35,0.791,0.416,0.766,0.768,0.578,0.953,0.584,0.426
GTACCAATGTGAATAGGTCGTTGATGAGTAGGCG,-0.0565,-0.171,-0.443,-0.196,-0.467,0.275,0.47,-0.162,-0.118,-0.255,-0.469,-0.105,-0.359,0.0422,0.0773,-0.176,-0.211,0.0838,0.262,0.00696
GGAACGAGGGCTAAGTTGATAGCATCTGTCGACG,-0.545,-0.626,-0.392,-0.796,-0.848,0.746,1.37,2.81,1.41,2.31,0.209,0.114,0.146,-0.476,-0.2,-0.47,-0.382,-0.0692,-0.234,0.086
TCTAGTAGTTGATTAGGGCAACCGAAACAGCGGA,0.323,0.0277,-0.246,0.0544,-0.448,0.658,0.17,1.41,2.74,2.06,1.59,1.34,-0.69,0.23,-0.0887,0.0313,-0.395,0.285,-0.475,0.581
ATCTCTAGGTAACCAAGTTCAGTGTATGCCGAAC,0.4,0.852,0.996,0.524,0.803,1.06,0.577,0.99,0.331,0.721,3.75,3.04,0.877,1.39,0.882,1.9,1.95,0.828,1.09,1.08
ATCTCTAGGTAAACATAGTTCAGTGAATGCAAAT,0.367,4.22,0.983,1.07,0.728,0.819,1.12,1.07,0.499,0.945,2.31,2.59,0.983,1.45,1.28,1.35,0.955,0.73,1.3,1.01
TCTTGTAGATAAACAGGAGGTTAAGAAAGATCGA,0.162,1.13,0.276,1.01,-0.398,1.27,0.346,1.3,2.82,1.89,1.35,0.282,0.991,1.09,0.0399,0.748,-0.0168,1.05,0.379,0.359
TCTAGCAGGCCAGAGGGACACTCAAGAGGTACGG,-0.341,-0.607,-1.2,-0.951,-1.48,-0.201,0.823,1.13,1.39,1.15,0.376,-0.183,-1.54,-1.73,-1.07,-0.803,-0.661,-1.02,-0.883,0.0919
TCATATAGGTAATTCAGGTGAAAGTCGGCATCTA,1.4,1.17,0.456,1.25,0.393,1.87,1.09,2.58,4.33,3.59,4.31,3.55,1.64,1.6,1.41,0.703,0.443,1.34,1.6,0.546
CCTACTGGACCAAAGGTCATTGATTCCAATGCTC,4.9,5.68,5.86,5.23,2.31,6.24,10.5,9.96,10.5,10.8,3.51,5.62,0.797,0.872,3.81,5.47,3.17,5.95,2.78,4.48
CAGCCTACGTCAGGGCCAGTATAGGAGGAACGTT,-0.299,-0.664,-0.318,-0.547,-1.11,-0.518,0.171,-0.999,-0.483,-0.832,-0.745,-0.587,-0.356,-0.405,-0.116,-0.512,-0.548,0.00174,-0.296,-0.405
CCTACTGGGCCAAGGGTCATTGATTCCAATGCTC,2.79,2.59,0.211,2.63,-0.578,5.27,10.2,9.04,8.43,10.2,3.29,5.63,0.63,-0.667,1.67,3.15,-0.275,3.87,0.1,3.06
ATCTCTAGGTAAAGATAGTGCAGTGAATGCAAAT,0.222,1.16,0.00124,0.147,0.236,0.141,0.354,0.233,0.0457,0.565,1.33,1.62,0.773,0.751,-0.52,-0.0642,-0.041,0.189,0.661,-0.164
